For five compounds, composite z-score and z-score results are on record in PubChem BioAssay.

Activity calls are given as the source filed them.

Assay [1] is described as follows: small molecules captured by biotinylated probe aFSTL3 – biochemical, small-molecule microarray, fluorescence 635/667, stem cell growth factor project, primary screen (AID 1064).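 Further: measures binding of the biotinylated anti-FSTL3 antibody to printed compounds.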 The settings on record: higher = more signal.
Assay [2] can be described thus: binders from COS7 lysate, DM2A8 probe, primary screen, torsin A project, cell lysate, small-molecule microarray, fluorescence 635/667 (AID 1065). The settings on record: higher = more signal, COS7 lysate expressing mutant human TOR1A.
A short description of assay [3]: small molecules captured by biotinylated probe aFGF2 – biochemical, small-molecule microarray, fluorescence 635/667, stem cell growth factor project, primary screen (AID 1067).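 Further: measures binding of biotinylated aFGF2 protein to printed compounds on slides; z-score merges feature fluorescence and signal-to-noise across triplicate slides.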 Conditions: higher = more signal.
A short description of assay [4]: small molecules captured by biotinylated probe aFGF10 – biochemical, small-molecule microarray, fluorescence 635/667, stem cell growth factor project, primary screen (AID 1071).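 Further: score merges 667 nm spot intensity and signal to noise from triplicate slides.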 The settings on record: higher = more signal.
In assay [5] the target is Neurogenic locus notch homolog protein 2 (Homo sapiens) (UniProt Q04721). In words: small molecules binding Notch2 protein – biochemical, small-molecule microarray, 635 nm fluorescence, stem cell growth factors, primary screen (AID 1073). Conditions: higher = more signal.
The target in assay [6] is Pro-neuregulin-1, membrane-bound isoform (Homo sapiens) (UniProt Q02297). The assay is described as follows: small molecules binding neuregulin-1 protein – biochemical, small-molecule microarray, fluorescence 635/667, psychiatric disease protein project, primary screen (AID 1075).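 Further: score combines 667 nm spot fluorescence with signal to noise.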 The settings on record: NRG1 binding, 635 nm fluorescence, higher = more signal.
For assay [7], the system named is Neuregulin-1 EGF-like domain. The assay is described as follows: small molecules binding NRG1 EGF domain – biochemical, small-molecule microarray, 635 nm fluorescence, primary screen (AID 1081).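 Further: binding of the protein to compounds printed on small-molecule microarray slides.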 Conditions: higher = more signal.
Assay [8] can be described thus: FRG1 expression reporter modulators in myotubes – cell-based, C2C12 myotubes, firefly/Renilla luciferase, luminescence, FRG1 inhibition for FSHD, primary screen (AID 1084). The settings on record: FRG1 promoter luciferase, higher = more signal, called active from +8 up or from −8 down.
Assay [9] in a line: small molecules captured by biotinylated probe aFST – biochemical, small-molecule microarray, fluorescence 635/667, stem cell growth factor project, primary screen (AID 1086).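 Further: score merges 667 nm fluorescence with signal-to-noise of each printed compound spot.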 The settings on record: higher = more signal.
Assay [10] can be described thus: binders of probe aHhip on microarray, primary screen, stem cell growth factor project, biochemical, small-molecule microarray, fluorescence 635/667 (AID 1087).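 Further: score merges spot fluorescence at 667nm with spot signal to noise ratio.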 The settings on record: higher = more signal.
The subject of assay [11] is PRMT1 (protein arginine N-methyltransferase 1). In words: small molecules binding arginine methyltransferase PRMT1 – biochemical, small-molecule microarray, 635 nm fluorescence, primary screen (AID 1088).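 Further: binding of Prmt1 protein to compounds spotted on small-molecule microarray slides.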 Conditions: higher = more signal.
The nature of assay [12]: growth effects on S. cerevisiae YJM789 – YJM789 clinical isolate, OD600, 24 h, basal, primary screen (AID 1089).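 Further: growth of clinical yeast isolate S. cerevisiae YJM 789 seeded 1000 cells per well; test concentration not given here.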 The settings on record: higher = more signal, called active from +8 up or from −8 down.
Assay [13] can be described thus: S. pombe growth modifiers, basal conditions – strain 972, OD600, 24 h, no modulator, primary screen (AID 1090).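 Further: basal condition with compound alone and no growth modifier present; test concentration not given here.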 Conditions: S. pombe 972 growth, higher = more signal, called active from +8 up or from −8 down.
The nature of assay [14]: budding yeast growth modifiers under rapamycin – strain BY4716, OD600, 96 h, primary screen (AID 1091). Further: test concentration not given here. Conditions: S. cerevisiae BY4716 + rapamycin, higher = more signal, called active from +8 up or from −8 down.
In assay [15] the target is Torsin-1A-interacting protein 2 (Homo sapiens) (UniProt Q8NFQ8). In words: small molecules binding lysate-expressed LULL1 – cell lysate, human LULL1 lysate, 635/667 nm fluorescence, primary screen (AID 1092).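 Further: probe is lysate of COS7 cells overexpressing human LULL1; score merges per-feature 667 nm fluorescence with signal-to-noise.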 Conditions: small-molecule microarray, hLULL1 lysate binding, 635 nm fluorescence; higher = more signal.
A short description of assay [16]: optical density change of DRC41 E. coli – strain DRC41, OD650, 24 h, E. coli filamentation project, primary screen (AID 1093).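 Further: MC1000 strain lacking acrAB efflux and sulA so SOS filamentation is blocked; test concentration not given here.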 The settings on record: E. coli DRC41 growth, higher = more signal, called active from +8 up or from −8 down.
Assay [17] in a line: probe aLefty2 binding to arrayed compounds – biochemical, biotinylated probe, 635/667 nm fluorescence, primary screen (AID 1094).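 Further: score merges spot fluorescence near 667 nm with spot signal-to-noise ratio.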 The settings on record: small-molecule microarray, higher = more signal.
The subject of assay [18] is Noggin (protein binding on small-molecule microarray). The assay is described as follows: small molecules binding Noggin protein – biochemical, 635/667 nm fluorescence, primary screen (AID 1095).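 Further: score merges 667 nm feature fluorescence with signal to noise over triplicate slides.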 The settings on record: 635 nm fluorescence, higher = more signal.
For assay [19], the target named is Neurogenic locus notch homolog protein 3 (Homo sapiens) (UniProt Q9UM47). In words: small molecules binding NOTCH3 protein – biochemical, 635/667 nm fluorescence, primary screen (AID 1096). Conditions: small-molecule microarray, 635 nm fluorescence, higher = more signal.
The nature of assay [20]: probe aEGFR binding to arrayed compounds – biochemical, biotinylated probe, 635/667 nm fluorescence, primary screen (AID 1097).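 Further: probe is a biotinylated anti-EGFR antibody binding compounds printed on slides; score combines fluorescence near 667 nm and signal to noise of each spot.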 The settings on record: small-molecule microarray, higher = more signal.

Torsin-1A-interacting protein 2 (Homo sapiens), sequence (Q8NFQ8 whole entry, looked up): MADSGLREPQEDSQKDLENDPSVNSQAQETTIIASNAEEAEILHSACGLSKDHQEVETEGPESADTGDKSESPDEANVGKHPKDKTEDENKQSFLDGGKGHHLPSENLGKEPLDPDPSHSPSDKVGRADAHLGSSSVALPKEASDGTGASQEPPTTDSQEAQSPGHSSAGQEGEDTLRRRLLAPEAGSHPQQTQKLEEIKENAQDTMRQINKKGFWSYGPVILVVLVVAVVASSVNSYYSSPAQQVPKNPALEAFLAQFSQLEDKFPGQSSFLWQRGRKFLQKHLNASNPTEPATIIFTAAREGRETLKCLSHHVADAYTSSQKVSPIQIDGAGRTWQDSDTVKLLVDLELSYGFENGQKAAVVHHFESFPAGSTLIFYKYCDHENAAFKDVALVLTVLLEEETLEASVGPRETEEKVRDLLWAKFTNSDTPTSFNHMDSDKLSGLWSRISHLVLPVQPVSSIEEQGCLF
Pro-neuregulin-1, membrane-bound isoform (Homo sapiens), sequence (Q02297 whole entry, looked up, the tested form may be a part, canonical isoform): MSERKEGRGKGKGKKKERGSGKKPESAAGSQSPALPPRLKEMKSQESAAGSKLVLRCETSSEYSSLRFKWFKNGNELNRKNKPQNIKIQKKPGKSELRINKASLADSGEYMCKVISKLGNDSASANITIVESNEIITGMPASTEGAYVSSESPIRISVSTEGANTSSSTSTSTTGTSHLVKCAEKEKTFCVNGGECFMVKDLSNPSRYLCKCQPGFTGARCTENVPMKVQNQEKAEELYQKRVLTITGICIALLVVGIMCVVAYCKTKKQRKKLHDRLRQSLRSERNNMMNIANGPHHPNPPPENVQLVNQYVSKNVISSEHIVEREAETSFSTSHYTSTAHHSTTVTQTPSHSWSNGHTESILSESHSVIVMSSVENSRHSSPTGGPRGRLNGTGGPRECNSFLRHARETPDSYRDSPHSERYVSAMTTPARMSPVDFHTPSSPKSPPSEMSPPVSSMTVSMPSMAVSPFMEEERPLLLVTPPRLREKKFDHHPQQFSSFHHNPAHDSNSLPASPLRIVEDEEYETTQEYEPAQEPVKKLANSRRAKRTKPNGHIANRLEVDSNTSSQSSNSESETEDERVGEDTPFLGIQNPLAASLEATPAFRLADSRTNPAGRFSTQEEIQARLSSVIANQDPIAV
Neurogenic locus notch homolog protein 3 (Homo sapiens), sequence (Q9UM47 whole entry, looked up): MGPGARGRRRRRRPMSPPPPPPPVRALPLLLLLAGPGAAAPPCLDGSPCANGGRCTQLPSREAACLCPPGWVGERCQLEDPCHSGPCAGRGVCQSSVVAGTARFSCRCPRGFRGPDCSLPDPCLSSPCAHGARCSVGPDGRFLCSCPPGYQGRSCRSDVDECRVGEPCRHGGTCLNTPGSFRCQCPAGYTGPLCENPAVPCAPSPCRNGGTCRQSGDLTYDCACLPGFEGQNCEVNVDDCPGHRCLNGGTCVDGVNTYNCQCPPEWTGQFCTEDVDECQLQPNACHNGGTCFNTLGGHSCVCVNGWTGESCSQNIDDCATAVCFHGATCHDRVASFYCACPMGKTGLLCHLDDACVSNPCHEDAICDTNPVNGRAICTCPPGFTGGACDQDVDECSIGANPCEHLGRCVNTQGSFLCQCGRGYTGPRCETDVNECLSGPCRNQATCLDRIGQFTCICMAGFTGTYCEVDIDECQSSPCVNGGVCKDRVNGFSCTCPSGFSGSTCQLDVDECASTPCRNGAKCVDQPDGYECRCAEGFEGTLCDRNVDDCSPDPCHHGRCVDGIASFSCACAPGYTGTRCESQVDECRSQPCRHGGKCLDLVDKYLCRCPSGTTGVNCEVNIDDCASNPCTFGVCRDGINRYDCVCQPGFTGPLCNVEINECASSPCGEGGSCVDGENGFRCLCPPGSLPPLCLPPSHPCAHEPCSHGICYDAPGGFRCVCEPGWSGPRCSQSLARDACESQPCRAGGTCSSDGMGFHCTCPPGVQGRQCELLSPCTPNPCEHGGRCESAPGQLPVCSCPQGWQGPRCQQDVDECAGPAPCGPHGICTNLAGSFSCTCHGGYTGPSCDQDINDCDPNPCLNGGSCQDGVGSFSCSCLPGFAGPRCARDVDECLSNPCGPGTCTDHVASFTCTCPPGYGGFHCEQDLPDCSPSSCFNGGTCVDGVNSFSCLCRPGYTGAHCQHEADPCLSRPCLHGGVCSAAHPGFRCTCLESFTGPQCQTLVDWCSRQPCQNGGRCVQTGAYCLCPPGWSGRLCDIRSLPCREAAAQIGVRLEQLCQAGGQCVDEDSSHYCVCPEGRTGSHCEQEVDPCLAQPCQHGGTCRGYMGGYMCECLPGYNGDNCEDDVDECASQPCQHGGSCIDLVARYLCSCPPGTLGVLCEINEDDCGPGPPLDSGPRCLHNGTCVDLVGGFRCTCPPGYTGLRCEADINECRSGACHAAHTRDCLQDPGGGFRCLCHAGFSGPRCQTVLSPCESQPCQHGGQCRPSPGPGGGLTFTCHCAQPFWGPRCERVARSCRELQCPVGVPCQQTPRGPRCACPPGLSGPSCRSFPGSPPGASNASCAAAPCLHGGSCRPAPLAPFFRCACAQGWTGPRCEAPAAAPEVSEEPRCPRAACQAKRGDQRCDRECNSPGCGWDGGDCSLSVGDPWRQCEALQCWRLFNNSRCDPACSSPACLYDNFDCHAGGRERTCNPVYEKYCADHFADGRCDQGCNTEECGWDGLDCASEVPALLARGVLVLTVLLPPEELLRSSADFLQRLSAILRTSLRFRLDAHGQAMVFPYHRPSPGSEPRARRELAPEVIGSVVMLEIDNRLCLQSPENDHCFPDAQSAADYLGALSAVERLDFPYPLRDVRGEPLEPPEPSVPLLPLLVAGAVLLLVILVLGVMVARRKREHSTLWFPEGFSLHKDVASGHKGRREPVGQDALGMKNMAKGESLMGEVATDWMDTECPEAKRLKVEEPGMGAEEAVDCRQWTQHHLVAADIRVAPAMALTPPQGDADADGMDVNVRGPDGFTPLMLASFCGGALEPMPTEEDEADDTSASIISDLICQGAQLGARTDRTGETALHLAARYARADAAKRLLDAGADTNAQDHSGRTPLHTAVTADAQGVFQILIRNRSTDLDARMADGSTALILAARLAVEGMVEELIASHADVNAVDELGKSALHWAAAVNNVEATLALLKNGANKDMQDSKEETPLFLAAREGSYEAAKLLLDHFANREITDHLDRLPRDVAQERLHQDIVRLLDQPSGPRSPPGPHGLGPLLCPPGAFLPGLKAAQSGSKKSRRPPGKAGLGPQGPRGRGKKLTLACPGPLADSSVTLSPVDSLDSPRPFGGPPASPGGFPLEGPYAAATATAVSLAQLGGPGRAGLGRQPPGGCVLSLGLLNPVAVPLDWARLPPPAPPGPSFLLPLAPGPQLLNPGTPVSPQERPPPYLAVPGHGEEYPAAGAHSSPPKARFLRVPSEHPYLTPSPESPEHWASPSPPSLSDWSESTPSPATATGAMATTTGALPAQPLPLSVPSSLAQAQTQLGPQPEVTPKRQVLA

As to `CCOC(=O)C[C@H]1[C@H](OC(=O)c2ccc(C(=O)c3ccccc3)cc2)[C@@H](NC(=O)c2ccc(-c3ccccc3)cc2)c2cc(OCCCO)ccc2N1C(=O)c1ccc2ccccc2n1`, the composite z-score was -0.378 in assay [1]; 0.292 in assay [2]; -0.0685 in [3]; 0.773 in assay [4]; 0.643 in assay [5]; 0.5 in assay [6]. Besides, the composite z-score in assay [7] is 0.927; in assay [9], 0.465; in [10], -0.193; in [11], 1.44; in assay [15], 2.29; in assay [17] it was -0.19. Besides, the results for the composite z-score in [18], in assay [19] and in assay [20] were 0.609, 1 and -0.109, respectively. Also, the z-score in assay [8] was 0.0728 (inactive); in assay [12], -1.05 (inactive); in assay [13], 0.0048 (inactive); in [14], 0.276 (inactive); in [16] it was 1.44 (inactive).
For `CN1C(=O)C2C=CC(C(O)C(c3ccccc3)c3ccccc3)N(NC(=O)OC(C)(C)C)C2C1=O` (stereo not given), the composite z-score in [1] is 1.16; in [2] it was 0.868; in assay [3], 0.448; in [4], 1.09; in assay [5] it was 1.73; in assay [6] it was 1.99. Besides, the composite z-score in [7] was 1.22; in assay [9], 1.79; in [10], -0.116; in [11] it was 1.42; in [15], 3.35; in [17], 0.59. For the same compound, the composite z-score in assay [18] was -0.168; in assay [19], 1.09; in [20], 0.311. Besides, the z-score is 0.745 (inactive) in assay [8]; -1.79 (inactive) in assay [12]; -4.38 (inactive) in assay [13]; -0.512 (inactive) in [14]; -0.805 (inactive) in [16].
`Cc1cc(C)c(-c2cc([C@H](C)ON=C3[C@H]4CCn5c(=O)n(-c6ccccc6)c(=O)n5[C@H]4[C@H](O)[C@@H]4O[C@H]34)on2)c(C)c1`: the composite z-score in [1] was -0.437; in assay [2], 1.55; in assay [3], 0.0168; in assay [4], 0.481; in assay [5], 0.471; in assay [6], 0.463. Also, the composite z-score in [7] was 0.0257; in assay [9], 0.484; in assay [10], 0.0024; in assay [11] it was 0.432; in assay [15] it was 1.83; in [17], -0.133. Further, the composite z-score was 0.627 in [18], 0.766 in [19] and -0.0978 in [20]. The z-score was -0.793 (inactive) in assay [8]; 0.566 (inactive) in assay [12]; -1.84 (inactive) in [13]; 0.0884 (inactive) in [14]; 0.771 (inactive) in assay [16].
For `COc1ccc(COC(=O)NN=C2C[C@@H](O)[C@@H](O)[C@@H]3[C@@H]4C(=O)N(Cc5ccc6c(c5)OCO6)C(=O)[C@@H]4CC[C@@H]23)cc1`, the composite z-score in assay [1] was 1.58; in [2], 0.43; in assay [3], 0.0203; in [4], -0.0669; in assay [5], -0.732; in [6], -0.424. The composite z-score was 0.146 in [7]; 1.18 in [9]; 0.0722 in assay [10]; -0.291 in assay [11]; 0.529 in assay [15]; 0.63 in assay [17]. Also, the composite z-score in assay [18] is -0.666; in assay [19], -0.303; in assay [20], -0.187. The z-score is -0.918 (inactive) in assay [8]; -1.65 (inactive) in assay [12]; -0.654 (inactive) in assay [13]; -0.731 (inactive) in assay [14]; -0.486 (inactive) in [16].
With `CN1C(=O)C2C(C1=O)C1C=C(CCCO)C2C(c2ccc(CN3CCCC3)cc2)N1C` (stereo not given), the composite z-score in assay [1] was 0.192; in [2] it was 0.249; in assay [3], -0.0902; in [4], -0.302; in [5] it was -0.291; in [6] it was 0.0016. Moreover, the composite z-score in assay [7] was 0.725; in [9] it was -0.424; in assay [10], 0.0749; in assay [11] it was -0.0446; in [15], -0.0999; in [17] it was -0.193. Also, the figures for the composite z-score in assay [18], in assay [19] and in assay [20] were -0.347, -0.575 and -0.133, respectively. Further, the z-score is 0.243 (inactive) in assay [8]; -0.363 (inactive) in [12]; 0.652 (inactive) in assay [13]; -0.14 (inactive) in assay [14]; 0.145 (inactive) in assay [16].
